# Screens from PubChem.
# TDP1 cell noCPT = qHTS for Inhibitors of human tyrosyl-DNA phosphodiesterase 1 (TDP1): qHTS in cells in absence of CPT | DT40 Tdp1-/- hTDP1 cells, no CPT, ATP luminescence, 48 h | Potency, µM (series often up to 46.2 µM), for the others: top-dose activity change, negative = growth inhibition, usual class: inhibitors | actives 15% (n = 420,000); further: nearly all actives have a fitted effect of over 55% in size
#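 A cellular qHTS used chicken DT40 cells lacking endogenous Tdp1 but carrying stably transfected human TDP1. Compounds were applied without camptothecin, and cell growth kinetics were judged by ATP-dependent luminescence after ≥48 hr.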
# HT1080 IDH1KD tx = toxicity to HT-1080 IDH1 knockdown cells (counter line); HT-1080 IDH1 knockdown viability, ATP luminescence, 48 h; Potency, µM (highest dose often 46.1 µM), without a hit: top-dose activity, negative = toxicity, actives largely listed as cytotoxic; actives 2% (n = 360,000);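 further: 0% = DMSO wells and -100% = cell-free medium wells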
#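 HT-1080-IDH1KD cells (IDH1 knocked down), 750/well in RPMI with 5% FBS, treated with compound 48 h at 37 degrees C. Viability by CellTiter-Glo luminescence, normalised to DMSO and no-cell wells; concentration-response curves classed.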
# TDP1 cell CPT = growth inhibition of DT40 Tdp1-/-;hTDP1 cells with camptothecin (screen for TDP1 inhibitors); chicken DT40 Tdp1-/-;hTDP1 cells + 20 nM CPT, ATP luminescence, 48 h; Potency, µM (highest dose often 46.2 µM), for inactives: top-dose activity change, negative = growth inhibition, hits mostly inhibitors; actives 12% (n = 420,000); AID 686979; further: nearly all actives have a fitted effect of over 55% in size
#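 Chicken DT40 Tdp1-/- cells complemented with human TDP1, 400 cells/well, exposed to compounds plus 20 nM camptothecin for at least 48 h at 37 C; viability read as ATP content by CellTiter-Glo luminescence.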
# KB-3-1 tox = KB-3-1 parental cell cytotoxicity; KB-3-1 viability, CellTiter-Glo ATP luminescence, 72 h; Potency, µM (highest dose often 46.1 µM), usual class: cytotoxic; actives 1.4% (n = 400,000); AID 1347075; further: nearly all actives have a fitted effect of over 60% in size
#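 Here the drug-naive KB-3-1 line serves as comparator for MDR sub-line selectivity; cells received compound titrations, 72 h at 37 °C, then CellTiter-Glo readout.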
# KB-V1 cytotox = KB-V1 MDR subline cytotoxicity; KB-V1 MDR cells viability, CellTiter-Glo, 72 h; Potency, µM (doses to about 46.1 µM), most hits filed as cytotoxic; actives 3.4% (n = 400,000); AID 1347076; further: nearly all actives have a fitted effect of over 60% in size
#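 Drug-selected KB-V1 cells, grown in DMEM lacking phenol red with 10% FBS, receive compound titrations; after three days at 37 degrees C, surviving cell ATP is quantified by CellTiter-Glo luminescence and responses normalized and curve-fitted.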
# HT1080-NT tox = kills 2HG-producing HT-1080-NT fibrosarcoma cells | HT-1080-NT fibrosarcoma viability, CellTiter-Glo ATP luminescence, 48 h | Potency, µM (highest dose often 46.1 µM), for the others: at the top dose activity, negative = less viability, usual class: cytotoxic | actives 1.6% (n = 360,000) | AID 686970;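 further: NT is the 2HG producing partner of a matched IDH1 knockdown line; 0% = DMSO-treated cells and -100% = media-only wells without cells; nearly all actives have a fitted effect of over 55% in size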
#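 HT-1080-NT; 750 cells/well; 5% FBS RPMI; 48 h compound, 37 degrees C; CellTiter-Glo luminescence; curve fitting and curve-class assignment.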
# Active calls of the source: *; i = inactive; ? = inconclusive; · = not tested or not shown; [ ] = remark or other dose. Compounds with a hit are over-represented: about 19% of the library has one in this group of screens. The call rests on the fitted dose curve; in most records, active means well fitted curve in the direction sought with a large enough effect; inconclusive means small, poorly fitted or top-dose-only effect, or another doubt; inactive means no such curve, though single readings can be large; an effect the other way counts as inactive or inconclusive. Unless noted, on the % scale 0 is the no-effect control and ±100 the full control effect; potency means the concentration at half of the fitted maximal effect.
SMILES,TDP1 cell noCPT,HT1080 IDH1KD tx,TDP1 cell CPT,KB-3-1 tox,KB-V1 cytotox,HT1080-NT tox
CCOCCCn1c(SCC(=O)NCc2ccccc2)nc2c(sc3ccccc32)c1=O,?,·,-26%,i,i,·
O=C(CCc1nnc(C2(c3ccc(Cl)cc3)CCC2)o1)N1CCCC1,-13%,13%,-18%,i,i,7%
O=C1CCCC2=C1C(c1ccc(O)c(Br)c1)C1=C(CCCC1=O)N2c1ccccc1,23µM*,-5%,?,i,i,-2%
Cc1nc2ccccn2c1-c1nnco1,-23%,11%,7%,i,?,6%
CCOC(=O)N1CCN(Cc2nc3c(c(=O)n(C)c(=O)n3C)n2CCC(C)C)CC1,?,9%,-29%,i,i,-2%
COc1ccccc1-c1noc2c1C(=O)NCC2,-27%,5%,-17%,i,i,8%
CCn1c2ccccc2c2cc(NC(=O)c3ccc([N+](=O)[O-])cc3)ccc21,?,-17%,-5%,?,i,-11%
COC(=O)c1sc(S(=O)(=O)NC(Cc2ccccc2)C(=O)O)c(C(=O)OC)c1C (configuration not stated),16%,12%,-17%,i,i,3%
COc1ccc(CN2CCNC(=O)C2CC(=O)NCCCC2CCCC2)c(C)c1C (configuration not stated),?,5%,?,i,i,-1%
Cc1ccc(OCCCCCCN2CCNCC2)cc1,21µM*,?,18µM*,i,i,?
CC1(C)CCCC(C)(C)N1CC(O)COCCOc1ccc(Br)cc1 (configuration not stated),16µM*,-14%,?,i,?,-24%
CCCn1c(=O)c2c(ncn2C)n(CCC)c1=O,3.7µM*,-2%,?,i,i,0%
CCc1ccc(-n2nc3cc(C)c(NC(=O)c4cc(OC)cc(OC)c4)cc3n2)cc1,-16%,·,-5%,i,i,·
CCOc1ccc(CC(=O)NCc2ccc3c(c2)CCN3C(=O)c2ccc(F)cc2)cc1OCC,?,·,?,i,?,·
O=C1C=C(c2cccc(CO)c2)C[C@@H](c2ccc(F)cc2)C1,-27%,-4%,-28%,i,i,-1%
Cc1cc(C)c(NC(=S)NC(=O)c2ccc(-c3ccccc3)cc2)c(C)c1,21µM*,-15%,?,i,i,-6%
Cc1ncc(CN2CCCC(C(=O)Nc3ccc(-c4cccc(F)c4)cc3)C2)cn1 (configuration not stated),?,?,15µM*,i,i,-29%
O=C(NN1CCOCC1)c1cc(-c2cccc(Cl)c2)nc2ccccc12,?,-11%,?,i,12µM*,4%
C[C@@]12C(=O)Nc3ccc(Cl)cc3C(=O)N1[C@H]1c3cc(Br)ccc3OC[C@@H]1[C@@H]2c1ccccc1,?,-14%,23µM*,i,i,-24%
CN(C)c1ccc(/C=C/c2ccnc3ccc(Cl)cc23)cc1,13µM*,·,?,i,i,·
COc1ccc(NC(=O)C2=C(C)Nc3ncnn3C2c2ccc(O)cc2)cc1 (configuration not stated),9%,·,3%,i,?,·
C=C1CCC2[C@](C)(CO)[C@H](O)CC[C@@]2(C)[C@@H]1C/C=C1\C(=O)OC[C@H]1O (some centres not stated),4.6µM*,-14%,3.7µM*,i,i,-3%
Cc1cccc(-c2cc3nc(C)c(C)c(NCCCn4ccnc4)n3n2)c1,15µM*,?,?,?,?,?
Cc1oc(-c2ccccc2Cl)nc1CS(=O)(=O)CC(=O)NC1CCCC1,?,-1%,15%,i,i,-1%
COc1cc2c(cc1NC(=O)C(Cl)Cl)-c1ccc(NC(=O)C(Cl)Cl)cc1C2,8.2µM*,13µM*,8.2µM*,?,15µM*,?
SMILES,TDP1 cell noCPT,HT1080 IDH1KD tx,TDP1 cell CPT,KB-3-1 tox,KB-V1 cytotox,HT1080-NT tox
COC(=O)[C@@]12CCCCN1[C@H](c1ccc(-c3ccc(F)cc3)cc1)[C@H]1C(=O)N(C)C(=O)[C@H]12,23µM*,3%,?,?,?,11%
O=[N+]([O-])c1cc(/C=N/N/C(=N/c2ccccn2)c2ccccn2)ccc1O,4.6µM*,?,3.3µM*,?,?,?
Cc1oc(-c2cccc(Cl)c2)nc1CS(=O)(=O)CC(=O)NC1CCCC1,-4%,-9%,-4%,i,i,0%
COc1ccc(S(=O)(=O)N2CCC(C(=O)NC3CCCCC3)CC2)cc1C,-20%,7%,1%,i,i,10%
CCc1ccc2c(c1)C(c1ccc([N+](=O)[O-])cc1)=NNC(c1ccc(F)cc1)=N2,?,-14%,21µM*,?,?,-6%
Cc1cc(NC(=O)COC(=O)C2CC(=O)N(c3ccc(Cl)cc3)C2)no1 (configuration not stated),-13%,9%,-15%,i,i,3%
CC(=O)N(C(C)=O)n1c(/C=C/c2ccc([N+](=O)[O-])cc2)nc2ccccc2c1=O,?,?,?,i,i,?
O=C(NNC(=S)Nc1ccccc1Cl)c1ccncc1,0%,-2%,10%,i,i,0%
N#Cc1cccc(NC(=O)N2CCC3(CC2)CCN(C(=O)c2ccco2)CC3)c1,?,·,-16%,·,·,·
COc1ccc(S(=O)(=O)N2CCOC2CNC(=O)C(=O)NCc2ccc(F)cc2)cc1OC (configuration not stated),?,-13%,-23%,·,·,-1%
O=C(CSc1ncnc2sc3c(c12)CCCC3)N1CCC(c2noc3ccc(F)cc23)CC1,10µM*,21%,11µM*,?,?,4%
COc1ccc(CCNC(=O)CCCCCN2C(=O)[C@@H]3Cc4ccccc4CN3C2=O)cc1OC,?,4%,21µM*,i,?,2%
CCc1ccc(CNc2ccc3c(c2)ncn3C(C)(C)C)cc1,21µM*,-7%,21µM*,i,i,-17%
